The supplement of paper PMC3334620
Over roughly 33,000 sequences, “E-score (-0.5 to 0.5)” has its median near -0.053; the highest 2% begin near 0.37. Many of the other results were omitted from the sample, so the highest values are more common in it than they were.

The sequences below were run against Hap1 (UniProt P0CE41) (assay: PBM E-score (8-mer binding enrichment) (E-score (-0.5 to 0.5)); higher = stronger / more preferred TF binding). Details: protein concentration: 200 nM; construct: GST-DNA-binding domain.
Protocol: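 Universal 'all 10-mer' protein binding microarrays (Agilent AMADID 015681) probed with GST-tagged S. cerevisiae TFs (full-length or DBD) made by in vitro transcription/translation (PURExpress), about 100-200 nM. Bound TF was detected with fluorescent anti-GST. Each ungapped 8-mer (which stands for itself and its reverse complement) is scored by the PBM enrichment score (E-score), a modified Wilcoxon-Mann-Whitney statistic from -0.5 to +0.5, computed with the Universal PBM Analysis Suite. Scale: above 0.35 generally sequence-specific binding.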

Sequence of UniProt P0CE41 (P0CE41 whole entry, the tested form may be a part): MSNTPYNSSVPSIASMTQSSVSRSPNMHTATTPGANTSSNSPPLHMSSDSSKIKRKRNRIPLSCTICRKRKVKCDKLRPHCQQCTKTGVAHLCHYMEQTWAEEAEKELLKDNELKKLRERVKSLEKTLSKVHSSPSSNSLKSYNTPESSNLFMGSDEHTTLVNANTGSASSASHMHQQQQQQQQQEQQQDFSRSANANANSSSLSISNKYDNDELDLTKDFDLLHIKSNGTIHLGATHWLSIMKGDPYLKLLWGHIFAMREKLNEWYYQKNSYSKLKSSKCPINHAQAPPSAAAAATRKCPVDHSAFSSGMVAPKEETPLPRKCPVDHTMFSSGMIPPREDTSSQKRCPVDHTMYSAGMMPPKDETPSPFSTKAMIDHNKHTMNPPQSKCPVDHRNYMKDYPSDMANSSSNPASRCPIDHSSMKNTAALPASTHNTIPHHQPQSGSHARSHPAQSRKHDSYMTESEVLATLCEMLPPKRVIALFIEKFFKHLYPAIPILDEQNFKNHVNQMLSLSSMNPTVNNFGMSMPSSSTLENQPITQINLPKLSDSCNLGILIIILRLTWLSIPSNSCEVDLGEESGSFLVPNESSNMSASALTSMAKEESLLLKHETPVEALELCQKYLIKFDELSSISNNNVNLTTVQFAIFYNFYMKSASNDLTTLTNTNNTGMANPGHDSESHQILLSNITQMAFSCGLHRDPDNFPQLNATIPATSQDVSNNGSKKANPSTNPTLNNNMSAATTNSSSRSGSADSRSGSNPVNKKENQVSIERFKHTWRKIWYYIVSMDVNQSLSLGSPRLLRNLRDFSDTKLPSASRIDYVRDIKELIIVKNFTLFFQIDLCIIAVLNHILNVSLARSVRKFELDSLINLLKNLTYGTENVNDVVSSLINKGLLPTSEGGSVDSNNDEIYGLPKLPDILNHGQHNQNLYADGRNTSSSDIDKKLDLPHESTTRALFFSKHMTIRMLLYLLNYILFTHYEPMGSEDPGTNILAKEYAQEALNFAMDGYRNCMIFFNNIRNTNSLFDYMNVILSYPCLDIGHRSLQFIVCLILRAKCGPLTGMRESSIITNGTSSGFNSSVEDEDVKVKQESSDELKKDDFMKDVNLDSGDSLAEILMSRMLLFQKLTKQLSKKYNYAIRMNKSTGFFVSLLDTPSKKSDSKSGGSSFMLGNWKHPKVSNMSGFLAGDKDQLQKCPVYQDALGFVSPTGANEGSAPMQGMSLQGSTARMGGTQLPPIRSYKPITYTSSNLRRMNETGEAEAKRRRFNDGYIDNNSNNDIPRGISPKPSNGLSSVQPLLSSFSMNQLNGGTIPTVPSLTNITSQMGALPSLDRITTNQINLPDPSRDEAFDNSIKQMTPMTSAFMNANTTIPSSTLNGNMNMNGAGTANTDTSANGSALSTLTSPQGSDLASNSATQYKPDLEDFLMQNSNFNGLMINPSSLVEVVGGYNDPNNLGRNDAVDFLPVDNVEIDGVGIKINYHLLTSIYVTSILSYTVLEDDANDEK

Sequence | PBM E-score
ACCTGCTG | -0.058
CCCCGGAC | 0.397
CAGAGATA | -0.182
CGGTATTC | 0.304
ATTACCGC | 0.274
GCATAGAC | -0.19
GGGAGCAA | 0.0117
AGTTATGG | -0.0493
AAGCCTCA | -0.136
CCAGGCCC | -0.0511
CTCAGGAA | -0.108
GTGTGTGA | -0.201
GTCGCGTA | -0.051
ACATTCGC | 0.0143
GGGGAGGA | 0.093
CGCCGGCC | 0.396
ACGATAGC | 0.0603
AACTAACA | -0.0716
TAGTCCGA | 0.42
CAGCTATG | -0.287
CAGGGGAG | -0.137
CGGGCAAA | 0.249

Sequence | PBM E-score
CGTTTTAG | -0.114
ACACCTTC | 0.105
CGGAGTTC | 0.394
CCTAGGGA | -0.112
CGGAGGAG | 0.284
CCGAGCGG | 0.395
GACGGAAC | 0.174
ACGCCGCA | 0.18
CGACCAAC | -0.0313
GTGCCGGA | 0.406
AAAGGCAT | -0.125
GCCCGATA | 0.423
CAGATATC | 0.199
AGGAGTAG | -0.195
CCCGGGCG | 0.383
GGGCACCA | -0.0557
TCGGAAAA | 0.402
ATCGGGCC | 0.324
AGACGCGG | 0.0872
CTATCGAA | -0.177
CAAATAAG | 0.0685
CCCCGAGC | 0.351

Sequence | PBM E-score
CCCCTTAC | -0.132
GGTGTTAC | 0.0592
GAACCGTA | 0.0759
GGGATATA | 0.21
GTTATCGA | 0.165
GTCCCCGA | 0.269
CTCCCCGA | 0.247
TACCGGAA | 0.442
ATTCCGGC | 0.37
CTCGGAGA | 0.407
ACGGATGA | 0.228
CAAAGAGC | -0.176
CCTCCGTA | 0.246
CGGAAACA | 0.384
CCGAAATA | 0.351
CGCATGGC | 0.184
GCCGGAAA | 0.395
CGTGTACC | 0.11
ACCGATAG | 0.373
AACACCAA | -0.314
CCTGTGGA | -0.336
AGGAAGTA | 0.0541

Sequence | PBM E-score
AGACCTCT | -0.208
CCGGGGGA | 0.343
GACTGTAC | -0.171
GGCTCGGA | 0.344
TCCCGGAA | 0.397
ATCCGTTA | 0.409
ACCGATAC | 0.371
AGACGGCA | -0.0262
AAGGCCGC | 0.135
GCGGAAAC | 0.24
CGCCCGAC | 0.366
GCGCCGGA | 0.368
TGCTCAAA | -0.145
ACAAGAGC | -0.109
ACGGTGGA | -0.062
CGGAGGAA | 0.375
AACCGGTA | 0.331
CGGCAATA | 0.408
CGATTTTC | 0.147
CTCCGCAC | 0.0685
